# Screens from PubChem BioAssay.
# Rows were chosen to be rich in hits. Some 5.9% of all compounds tested hit in one or more screens of this group.
# HSP90 inh: blocks HSP90-mediated luciferase refolding in reticulocyte lysate | Rabbit reticulocyte lysate, luciferase refolding luminescence, 3 h | inhibition, % at 5.6 µM | 290,000 compounds, 0.91% hits;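 active means inhibition above the screen-wide mean plus 3 SD, computed separately per campaign, cut at about 16% in these data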;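 further: 0% = DMSO wells and 100% = 60 µM geldanamycin wells; inhibitors lower the luminescence because luciferase stays unfolded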
# FXN GAA850 act: increases GAA850 frataxin promoter reporter activity. activation, % at 6 µM. 360,000 compounds, 0.56% hits. HEK293 lucGAA850 FXN promoter luciferase reporter, 24 h; percent of 10 µM SAHA response;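 active means activation above the average of all compounds screened plus 3 SD, cutoff fixed separately per campaign, cut at about 7.5% in these data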;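 further: 0% = DMSO wells and 100% = 10 µM SAHA wells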
# HSF1 inh: HSF1 inhibition | NIH3T3-HGL HSE-luciferase, MG132-induced, luminescence 8 h; hits give low values | activity change, negative = inhibition, % at 7.5 µM (by protocol) | 300,000 compounds, 0.77% hits | AID 2098;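 active means more than half of replicate wells show activity change below -50%, luminescence cut by over half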;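 further: luciferase reports HSF-1 transcriptional activity via heat shock element; 0% = median of DMSO wells and -100% = zero luminescence signal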
# AHR activator: activators of human aryl hydrocarbon receptor. AID 2796. P35869. activation, % at 5 µM. AHR-responsive luciferase reporter cells, luminescence. 320,000 compounds, 2.5% hits; in the data active means activation above about 47%;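 further: 0% = vehicle wells and 100% = reference agonist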
# Target sequence (P35869 whole entry, looked up): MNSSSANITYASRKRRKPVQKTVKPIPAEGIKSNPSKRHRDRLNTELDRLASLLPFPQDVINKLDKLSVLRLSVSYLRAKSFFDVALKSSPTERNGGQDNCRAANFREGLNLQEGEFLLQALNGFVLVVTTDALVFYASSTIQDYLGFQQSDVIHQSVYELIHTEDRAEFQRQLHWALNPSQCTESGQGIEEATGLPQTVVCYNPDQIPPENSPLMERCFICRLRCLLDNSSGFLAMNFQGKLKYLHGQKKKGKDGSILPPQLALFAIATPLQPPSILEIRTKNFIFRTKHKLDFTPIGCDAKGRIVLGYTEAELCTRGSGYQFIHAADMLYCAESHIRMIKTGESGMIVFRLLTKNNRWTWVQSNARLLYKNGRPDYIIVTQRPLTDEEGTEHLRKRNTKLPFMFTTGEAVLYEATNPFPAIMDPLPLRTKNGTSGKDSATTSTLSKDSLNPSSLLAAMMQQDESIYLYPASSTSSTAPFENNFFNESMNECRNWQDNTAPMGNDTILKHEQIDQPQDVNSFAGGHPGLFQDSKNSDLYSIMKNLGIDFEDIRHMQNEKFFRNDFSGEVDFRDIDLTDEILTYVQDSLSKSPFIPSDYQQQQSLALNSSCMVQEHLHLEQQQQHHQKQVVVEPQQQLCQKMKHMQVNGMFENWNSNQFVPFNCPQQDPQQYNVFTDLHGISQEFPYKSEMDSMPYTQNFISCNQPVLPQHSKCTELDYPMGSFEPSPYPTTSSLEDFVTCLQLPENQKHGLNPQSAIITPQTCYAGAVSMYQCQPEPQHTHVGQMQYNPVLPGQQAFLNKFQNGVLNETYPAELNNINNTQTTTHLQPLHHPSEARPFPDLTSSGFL
# HSF-1 act: increases HSF-1 driven luciferase reporter signal; 300,000 compounds, 1.7% hits; NIH3T3-HGL HSF-1 luciferase reporter, MG132, 8 h; 100% = twice DMSO control signal; activation, % at 9 µM;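 active means mean replicate activation of at least 50% with a set share of replicates each reaching 50%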;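 further: 0% = median of the neutral control wells and 100% = twice that signal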
# DAX1 inh: inhibitors of human orphan nuclear receptor DAX1 (NR0B1). inhibition, % at 6.75 µM. HEK293 Gal4-DAX1 luciferase reporter, luminescence. AID 504766. 340,000 compounds, 0.99% hits;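 active means inhibition above the mean over all tested compounds plus 3 SD, cut at about 4.2% in these data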;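 further: 0% = DAX1-transfected cells with DMSO and 100% = empty-vector control cells with DMSO; inhibition shows as a rise in luminescence from relieved DAX1 repression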
# An asterisk follows results filed as active; u = inconclusive; x = no result given.
SMILES,HSP90 inh,FXN GAA850 act,HSF1 inh,AHR activator,HSF-1 act,DAX1 inh
Cc1cc(Br)c(NC(=O)COC(=O)c2ccc[n+]([O-])c2)c(Br)c1,x,2,x,0,x,0
O=C(N/N=C/c1ccccc1C(=O)O)c1ccc(COc2cccc3cccnc23)cc1,-1,1,0,8,3,2
CC(C)[C@H](NC(=O)[C@@H]1CSC2c3ccccc3C(=O)N21)C(=O)NC1CCCC1 (stereo partly specified),-5,0,-2,1,8,0
Cc1ccccc1CN1C(=O)c2ccccc2Sc2ccc(C(=O)NCCN3CCOCC3)cc21,4,-7,27,4,60*,0
Clc1ccc(-c2nnc(-c3ccccc3)o2)cn1,-2,2,1,x,12,2
CC(C)CNC(=S)N1CCC(C(=O)c2ccc(Cl)cc2)CC1,x,0,x,x,x,-2
COC(=O)N/N=C/c1cn(Cc2ccccc2F)c2ccccc12,-3,5,6,58*,3,-2
O=C(CN1CCCCCC1)Nc1cccc(NC(=O)CN2CCCCCC2)c1,2,1,8,0,7,4.5*
CCS(=O)(=O)N1Cc2ccccc2CC1C(=O)Nc1ccc(F)c(F)c1 (stereo unspecified),0,2,16,1,60*,1
CCCCC(=O)N/C(N)=N/c1nc2ccccc2o1,-1,3,18,2,25,16*
CCC(=O)N1C(C(=O)N2CCCC2)CSC1c1ccc(OC)cc1 (stereo unspecified),-1,2,-88*,0,-90,4.3*
c1csc(-c2nc3ccccc3s2)c1,-1,5,15,4,27,4.6*
COc1ccccc1/C=C(/CC(=O)NCc1ccc2c(c1)OCO2)c1nc2ccccc2s1,5,3,4,81*,2,-1
C#CCn1cc(Cl)cc(C(=O)Nc2ccccc2)c1=O,0,0,-3,62*,8,2
CSc1ccc(CNC(=O)C2(C)CCCN(C(C)C)C2)cc1 (stereo unspecified),x,0,x,x,x,x
O=C(NCCN1CCOCC1)c1ccc2c(c1)N(Cc1ccccc1F)C(=O)c1ccccc1S2,2,0,6,5,6,0
COc1ccccc1CC(=O)NNS(=O)(=O)c1ccc([N+](=O)[O-])cc1,2,-1,-2,-1,-9,6.1*
C/C(=N\OC(=O)NC(C)C)c1sc(-c2ccccc2)nc1C,-2,5,18,-9,43,4
COc1ccc(/C=C/c2ccc3cccc(O)c3n2)c(OC)c1OC,0,8.9*,41,-1,42,-4
COc1cc(O)c(C(=O)/C=C/c2ccccc2)c(OC)c1,3,0,125,-1,107*,-2
N#Cc1cccc(NCC(=O)Nc2ccc3c(c2)OCCO3)c1,-2,6,36,8,68*,1
OC(c1ccccc1)c1nc(-c2cc3ccccc3o2)cs1 (stereo unspecified),x,3,x,x,x,x
N#C/C(=N\Nc1cccc(F)c1)C(=N)N1CCCCCC1,2,5,21,28,u,7.0*
C=CCNC(=S)Nc1ccc2nsnc2c1,-1,2,6,18,10,-1
CCCc1nnc(NC(=O)c2cccc(OC)c2)s1,-3,6,13,5,38,3
SMILES,HSP90 inh,FXN GAA850 act,HSF1 inh,AHR activator,HSF-1 act,DAX1 inh
Cc1cccc(-c2nc(-c3ccncc3)no2)c1,13,3,11,4,19,5.3*
COc1cc(OC)c(C(=O)C=Cc2ccc(OC)c(OC)c2)c(OC)c1,x,0,x,x,x,-3
Cc1noc2ncnc(Sc3ccccc3Cl)c12,5,-1,24,0,23,0
CCOC(=O)Nc1ccc2c(c1)N(C(=O)CN(CC)CC)c1ccccc1C=C2,-2,0,58,-1,74*,-1
Cc1cc(C(=O)CCC(=O)N2CCN(S(=O)(=O)c3ccccc3)CC2)c(C)s1,x,-2,3,0,-1,-1
CC(C)(C)NC(=O)C(c1ccncc1)N(Cc1ccc(F)cc1)C(=O)c1ccc(-c2ccccc2)[nH]1 (stereo unspecified),-1,-2,90,3,87*,0
CCC(=O)NC(Cc1ccccc1)c1nc2ccccc2[nH]1 (stereo unspecified),-5,1,7,x,1,4.2*
O=C(N/N=C/c1cccs1)c1cc(-c2ccc3ccccc3c2)n[nH]1,-3,5,3,13,24,2
CC1(C)N=C(N)N=C(N)N1c1ccc(CCCCc2ccccc2)cc1,x,-8,x,x,x,-4
Cc1ccc(-c2c(C#N)c(N)n3c(nc4ccccc43)c2C#N)cc1,0,-1,-5,49*,-5,-2
CCn1c(O)c(/C=C2\C=NN=C2c2ccccc2)sc1=S,1,0,-1,-1,-3,-1
CCOc1ccc(NC(=S)Nc2ccc(OCC)cc2)cc1,1,0,-18,0,-23,0
Cc1ccc(/C=C(\C#N)c2nc3ccccc3[nH]2)s1,-1,6,30,93*,u,1
Cc1cc(C)cc(N2C(=O)C=CC2=O)c1,x,-2,x,x,x,-1
COc1cccc(-c2nc(-c3ccccc3)[nH]c(=O)c2C#N)c1,-1,-1,-5,79*,7,-1
N#CCCn1cc(/C=C/C(=O)O)c(-c2ccc(F)cc2)n1,-2,1,0,1,-5,5.4*
Cc1cc(C)n(-c2nc3ccccc3c(=O)n2OCc2ccc(Cl)cc2)n1,-1,-2,1,49*,-24,0
Cc1cc(NC(=O)Cn2cnc3sc(C)c(-c4ccccc4)c3c2=O)no1,1,1,120,x,185*,1
Cc1ccc2nc(CCc3ccc(N)cc3)[nH]c2c1,8,5,21,52*,41,2
COc1ccc(C(=O)OCC(=O)c2ccc3[nH]c(=O)[nH]c3c2)c(OC)c1OC,x,2,x,-1,x,0
O=Cc1ccccc1-c1cn(CN2C(=O)c3ccccc3C2=O)nn1,-5,3,8,2,12,1
Cc1cc(N2CCN(c3ccc(F)cc3)CC2)nc2cc(O)ccc12,-4,-1,-55*,98*,-64,-1
O=C(c1ccccc1)N1CCN(C2c3cccc4cccc(c34)C2NS(=O)(=O)c2ccccc2)CC1 (stereo unspecified),2,-9,9,19,8,1
O=S(=O)(Nc1ncccn1)c1ccc(NC(=S)Nc2ccccc2Cl)cc1,0,1,-3,-1,6,4
O=c1c2ccccc2c(C=Nc2cccc(O)c2)c(O)n1-c1ccc2c(c1)OCO2,2,-6,-5,-4,2,-2
Nc1nc(NCCCN2CCOCC2)nc(Nc2ccc(Cl)cc2)c1[N+](=O)[O-],4,0,1,74*,-7,x
CC1(C)CC(=O)c2c(O)cc(OCc3ccc([N+](=O)[O-])cc3)cc2O1,-3,5,58,3,95*,-1
